Source: PubChem BioAssay
Most compounds without a hit are left out; they make up all but 3.2% or so of the library.
Pemphigus Ab inh: human desmoglein-3 autoantibody binding inhibition; binding (percent of control), % at 10 µM; P32926; DSG3-coupled beads, scFv-anti-DSG3-GFP binding, flow cytometry; active compounds read low; AID 588358; hit rate 0.48% among 310,000;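 active = binding more than 3 SD below its plate's average and above zero; inconclusive = below that plate limit but binding exactly zero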;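 note: hits lower antibody fragment binding to DSG3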
MsrA act: activators of bovine methionine sulfoxide reductase A | purified bovine MsrA, absorbance read-out | activation, % at 10.6 µM | hit rate 0.3% among 360,000 | AID 602163; in the data active = activation above about 7.5%;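 note: 0% = vehicle and 100% = reference activator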
rCAG binder: binds r(CAG) RNA repeats; AID 651821; inhibition, % at 3 µM; r(CAG) RNA repeat, TO-PRO-1 dye displacement fluorescence; hit rate 1.3% among 370,000;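 active = inhibition above the plate cutoff, the mean of all test compounds on that plate plus 3 SD, cut at about 35% in these data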;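 note: 0% = DMSO alone and 100% = 100 µM mitoxantrone as full dye displacement; higher means more dye released from RNA so lower well fluorescence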
MsrA inh: inhibitors of bovine MsrA; inhibition, % at 15.5 µM; purified bovine MsrA, absorbance read-out; hit rate 0.75% among 360,000; AID 651718; in the data active = inhibition above about 4.5%;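 note: 0% = vehicle wells with enzyme and 100% = reference inhibitor wells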
DAGLB inhibitor: blocks human DAGLB lipase activity. HEK293T DAGLB membrane lysate, EnzChek fluorogenic substrate. AID 504411. inhibition, % at 5.17 µM. hit rate 0.059% among 340,000. Q8NCG7; in the data active = inhibition above about 34%;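 note: 0% = enzyme with vehicle and 100% = wells lacking enzyme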
NadD inh: inhibitors of Staphylococcus aureus NadD; inhibition, % at 20 µM; purified NadD enzyme, colorimetric absorbance read-out; hit rate 0.78% among 360,000; in the data active = inhibition above about 26%
MsrA act confirm: bovine methionine sulfoxide reductase A activation confirmed | shares compounds with MsrA act | purified bovine MsrA, absorbance read-out | activation, % at 10.6 µM | hit rate 12% among 1,000 | AID 602270; in the data active = activation above about 4%;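 note: enzyme coupled to thioredoxin and thioredoxin reductase with NADPH; 0% = vehicle wells and 100% = reference activator wells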
Active calls of the source: *; ? = inconclusive; . = not tested or not shown.

SMILES	Pemphigus Ab inh	MsrA act	rCAG binder	MsrA inh	DAGLB inhibitor	NadD inh	MsrA act confirm
Cc1ccc(Nc2n[nH]c(=S)s2)c(C)c1	102.8	10.3*	3.9	0.6	0.5	6.0	0.8
Cc1noc(NS(=O)(=O)c2ccc(NC(=O)CCN3C(=O)c4ccccc4C3=O)cc2)c1C	85.2	-2.0	14.0	0.3	-5.9	1.2	.
CC(C)CNc1nc(=S)nc(N(C)C)[nH]1	97.6	8.3*	-3.2	1.3	-0.8	-3.0	4.2*
O=C(N/N=C/c1ccc(N2CCOCC2)cc1)c1ccccn1	99.0	-4.2	0.9	1.6	-0.7	-5.5	.
CCNC(=O)C1(C)CCCN1Cc1c(F)cccc1F (stereo not drawn)	.	-1.9	-1.3	-0.1	.	-3.0	.
COc1ccc(CC(=O)Nc2sc3c(c2C(N)=O)CCCC3)cc1	?	8.4*	3.6	0.4	-0.3	-6.9	-1.9
Cc1no[n+]([O-])c1COc1cccc(/C=N/Nc2nncn2N)c1	98.3	11.9*	4.6	1.3	-0.1	-0.4	-3.1
COCCn1nnnc1CN1CCN(c2cccc(C(F)(F)F)c2)CC1	.	8.4*	-5.8	-1.0	-1.9	-2.4	1.2
CSCCC(c1nc2ccccc2[nH]1)n1c(=O)c(-c2cc3ccccc3[nH]2)nc2ccccc21 (stereo not drawn)	.	.	11.0	0.3	.	.	.
CCOC(=O)CNC(=O)c1ccccc1Br	103.3	20.9*	-1.0	-0.1	-1.0	3.7	-0.9
C=CCn1c(Sc2nnc(C)s2)nc2c1c(=O)[nH]c(=O)n2C	98.8	1.6	3.2	0.7	1.8	0.3	.
CCCn1c(N)c(N(CCOC)C(=O)c2ccc(N3CCCC3=O)cc2)c(=O)[nH]c1=O	107.9	7.9*	-3.3	-0.9	2.6	-2.9	1.1
NCCc1nnc(SCc2ccc(F)cc2)o1	99.2	-4.0	2.3	-1.2	2.3	1.3	.
C=CCNC(=O)c1onc(CSc2ccccc2F)c1C(=O)O	106.3	-2.9	8.0	0.6	2.1	-4.4	.
CCCCNS(=O)(=O)/C=C/c1ccccc1CNC(=O)OC(C)(C)C	.	.	-2.3	.	.	.	.
CCOc1ccc(-c2nc(-c3ccc(OC)cc3)no2)cc1OCC	94.2	7.9*	0.6	-0.4	-8.9	-6.9	-0.5
CC1CN(C(=O)c2cccc(S(=O)(=O)N3CCN(c4ccccc4)CC3)c2)CC(C)O1 (stereo not drawn)	88.5	9.1*	1.6	-0.1	0.6	-3.0	-2.2
CCOC(=O)C1(Cc2ccccc2)CCN(Cc2csc(C(C)=O)c2)CC1	103.3	9.8*	-10.3	2.3	-2.7	-3.3	-1.2
OCCCCCCNc1ccc(CCO)cc1	.	8.6*	0.4	-0.6	.	-7.3	0.1
CCCCc1c(-c2cccc(Br)c2)ncn1CCc1ccccc1OC	.	0.8	0.4	0.6	.	2.1	.
CCOc1ccc(N=C2NC(=O)/C(=C/C(=O)OC)S2)cc1	96.2	-7.0	3.4	0.6	1.0	6.5	.
S=c1nc(-c2ccco2)[nH][nH]1	107.4	8.2*	-0.1	-0.2	1.3	2.0	1.5
Cc1ccc(/C=c2\sc3nc(-c4ccco4)nn3c2=O)o1	100.8	-1.7	.	.	-0.4	26.0	.
C/C(CC(=O)Nc1ccc(Cl)cc1Cl)=N\NC(=O)c1ccco1	103.9	8.4*	0.7	0.0	0.4	1.7	0.2
O=c1cc(-c2ccc(O)c(O)c2)oc2cc(O)cc(O)c12	97.0	-1.7	11.7	2.2	5.1	-3.6	.
SMILES	Pemphigus Ab inh	MsrA act	rCAG binder	MsrA inh	DAGLB inhibitor	NadD inh	MsrA act confirm
COc1ccc(S(=O)(=O)N2CCC(C(=O)N3CCOCC3)CC2)cc1Cl	104.9	8.0*	-3.9	-0.3	-1.3	-2.9	-3.2
COc1ccc(-c2cccc(C3CC=CC4C3C(=O)N(Cc3ccccc3)C4c3ccc(C(F)(F)F)cc3)c2)cc1 (stereo not drawn)	96.6	-4.9	5.4	-0.8	-12.0	10.3	.
C#CCNC(=O)C[C@@H]1C[C@@]2(C(=O)OC)CCCCC=C2N(CCC2=CCCCC2)C1=O	.	-6.9	0.8	1.2	.	-1.4	.
CCOc1ccc(-n2c(COc3ccc(C)cc3)nnc2SCC(=O)Nc2ccc(F)c(F)c2)cc1	.	.	7.4	.	.	.	.
CCOC(=O)C(Oc1ccc2c(-c3ccccc3)cc(=O)oc2c1C)c1ccccc1 (stereo not drawn)	85.5	8.0*	2.4	-0.4	-1.8	1.3	0.4
CCN1CCN(C(=O)c2ccc3c(=O)n(C4CCCC4)c(=S)[nH]c3c2)CC1	111.3	8.8*	-5.8	1.0	1.2	-1.5	0.2
CC(C)COC(=O)c1ccc(N2C(=O)c3ccccc3C2=O)cc1	96.0	7.9*	-5.1	-1.3	-9.3	-8.2	5.5*
CCOC(=O)C1=CC[C@@H](c2cccc(C)c2)N(S(=O)(=O)c2ccc(C)cc2)[C@H]1C(=O)OCC	106.1	9.9*	-1.8	-0.5	-11.1	-10.2	0.8
O=C(N/N=C/c1cccs1)C1COc2ccccc2O1 (stereo not drawn)	121.4	8.6*	2.8	0.7	0.0	6.0	-1.9
COc1ccc(OC)c(NS(=O)(=O)c2ccc(SC)cc2)c1	105.5	4.4	2.7	-0.1	-1.4	-3.7	.
CC(C)(C)c1ccc(OCCC(=O)NCC(c2cccs2)N2CCOCC2)cc1 (stereo not drawn)	100.6	13.5*	-8.1	-1.4	-0.1	-7.0	0.7
COCCNC(=O)C1CCCN(Cc2ccc(C#N)cc2)CC1 (stereo not drawn)	.	-2.4	1.1	-1.0	.	-1.5	.
O=c1[nH]c(/C=C/c2ccccc2Cl)c([N+](=O)[O-])c(=O)[nH]1	117.3	-2.8	6.8	3.4	6.8	2.3	.
CCOc1ccccc1-c1nc(-c2ccncc2)no1	95.8	8.4*	-8.6	-0.9	-3.1	-6.5	-1.1
Cc1nnc(N/N=C\c2ccc(-c3ccccc3[N+](=O)[O-])o2)n1N	98.5	17.5*	3.6	2.5	-1.2	12.1	-6.2
CC(=O)c1ccc(Nc2nc3ccc(C)cc3n3cnnc23)cc1	94.6	8.2*	10.4	-0.8	-1.5	-1.9	-0.8
Cc1noc(C)c1S(=O)(=O)N(C)C[C@H]1Oc2ccc(NS(=O)(=O)c3cn(C)cn3)cc2C(=O)N([C@H](C)CO)C[C@@H]1C	107.6	-6.5	6.1	-0.9	-1.8	2.0	.
CC1CCc2cc(F)ccc2N1C(=O)CCC(=O)O (stereo not drawn)	99.8	9.8*	2.6	-1.3	-1.5	-5.9	1.6
CC(=O)Nc1cccc(OCCCNC(=O)c2ccc(F)cc2)c1	.	9.0*	-2.5	1.1	-3.8	2.5	-0.2
NCCCCCc1nnc(SCc2ccc(Cl)c(Cl)c2)o1	101.6	8.3*	8.7	0.2	-1.5	-6.3	1.2
CCn1c2ccccc2c2cc(NC(=O)COC(=O)c3ccccc3O)ccc21	87.7	-1.6	4.1	0.9	3.9	13.5	.
CCOC(=O)[C@H]1[C@H]2COc3ccc(OC)cc3[C@@H]2N2C(=O)CN(Cc3ccc(C)cc3)C(=O)[C@@]12C	105.9	14.0*	-7.5	0.2	-3.4	-5.3	0.2
Cc1ccc(C(=O)NCC(=O)N2CCN(c3ncccn3)CC2)s1	98.5	9.2*	-0.1	-1.0	-1.3	-1.3	-0.4
Cc1ccc(C(=O)Nc2cccc(C(=O)N3CCOCC3)c2)cc1Cl	104.7	20.6*	-3.9	-0.6	-0.6	-0.1	-3.3
